# Screening data deposited in PubChem by several laboratories.
# ADAM17 inh: inhibitors of human ADAM17. P78536. recombinant ADAM17, EDANS/DABCYL FRET peptide cleavage. inhibition, % at 6.95 µM. 370,000 tested, 0.83% active. AID 720648;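 active means inhibition above the mean of compounds lying between control limits plus 3 SD, set per campaign, cut at about 8.5% in these data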;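 further: 0% = DMSO-only wells as the low control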
# proKLK7 act: proKLK7 (human) activation, primary screen; P49862; purified proKLK7, EDANS-DABCYL substrate fluorescence; 100% is mature enzyme control, 0% vehicle; activation, % at 7 µM; 370,000 tested, 0.9% active;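 active means activation above the mean of all tested compounds plus 3 SD, computed per campaign excluding outliers beyond control limits, cut at about 13% in these data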
# Ecoli rRNA inh: selective bacterial rRNA inhibition in E. coli. E. coli WT GFP vs humanized-ribosome RFP mutants, fluorescence, 24 h; active compounds read low; DMSO median 0, no signal -100. GFP signal change (wild-type ribosome), % (concentration not given with the values). 350,000 tested, 1.6% active. AID 720706;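 active means significant combined selectivity score with lowered wild-type GFP, culture density cut under 30%, mutant RFP and density less affected; inactive means any of these conditions unmet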
# FGF22 binding: binders of recombinant human FGF22 by thermal shift | Q9HCT0 | SYPRO orange fluorescence; percent of sucrose octasulfate shift, DMSO zero | activity (Tm shift, normalised), % at 9.99 µM | 340,000 tested, 1.5% active;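 active means mean Tm shift, scaled 0 neutral to 100 positive control, at about 1.3% or above, every replicate too, limit read from the data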
# ADAM10 inh: inhibits human ADAM10. recombinant ADAM10, EDANS/DABCYL FRET peptide cleavage, 3 h. inhibition, % at 7 µM. 370,000 tested, 0.62% active. AID 720582;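 active means inhibition above a per-campaign cutoff equal to the mean of compounds falling between control-based bounds plus 3 SD, cut at about 20% in these data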;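 further: 0% = DMSO wells while the 100% control is not disclosed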
# Target sequence (O14672 214-748 limits assumed): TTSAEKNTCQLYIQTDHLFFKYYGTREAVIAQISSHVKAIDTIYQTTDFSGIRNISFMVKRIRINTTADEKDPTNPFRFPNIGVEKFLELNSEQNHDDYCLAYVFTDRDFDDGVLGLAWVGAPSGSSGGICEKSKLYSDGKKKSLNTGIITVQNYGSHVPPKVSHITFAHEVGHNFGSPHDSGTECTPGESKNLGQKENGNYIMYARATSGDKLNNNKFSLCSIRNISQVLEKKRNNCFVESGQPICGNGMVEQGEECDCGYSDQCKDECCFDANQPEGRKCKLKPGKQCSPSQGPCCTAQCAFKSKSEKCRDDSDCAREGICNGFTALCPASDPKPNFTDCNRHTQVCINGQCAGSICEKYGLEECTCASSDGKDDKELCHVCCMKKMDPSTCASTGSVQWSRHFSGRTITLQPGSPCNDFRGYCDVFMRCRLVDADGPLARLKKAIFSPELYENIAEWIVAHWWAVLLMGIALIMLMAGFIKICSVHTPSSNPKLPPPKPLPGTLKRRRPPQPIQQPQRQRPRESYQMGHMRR
# * = called active by the depositor; i = inactive; · = no result shown. Most compounds without a hit are left out; they make up all but 3.8% or so of the library.
SMILES,ADAM17 inh,proKLK7 act,Ecoli rRNA inh,FGF22 binding,ADAM10 inh
COc1ccc2c(c1)OC[C@H]1[C@H]2N2C(=O)CN(Cc3ccc(F)cc3)C(=O)[C@@]2(C)[C@H]1c1ccccc1,6,-1,2,0,18
Cc1cccc(C)c1NC(=S)N(Cc1ccccc1)Cc1cccs1,1,0,-21*,0,3
COc1ccc(C#Cc2ccc3c(c2)[C@]2(C(=O)N3)[C@H](c3ccc(OCCO)cc3)N3[C@H](c4ccccc4)[C@H](c4ccccc4)OC(=O)[C@H]3[C@@H]2C(=O)NC[C@H](O)c2ccccc2)cc1,·,·,·,0,·
Cc1ccc(S(=O)(=O)N2CCC(=O)N(CCOCc3ccc(C(F)(F)F)cc3)CC2)cc1,10*,1,-32,0,6
O=C(Cc1ccccc1)N1CC2(C1)[C@H](c1ccccc1)[C@H](CO)N2C(=O)c1cccnc1,·,·,0,0,·
CCOc1ccc2nc(SCC(=O)Nc3ccc(S(=O)(=O)N4CCCC4)cc3)c(C)cc2c1,-4,0,8,0,-2
COc1cc(C(N)=O)cc(Br)c1OCc1ccccc1,-1,1,-28*,0,1
COc1ccc(NC(=O)CSc2nc3ccccc3c(=O)n2CCCN2CCC(C)CC2)c(OC)c1,-7,0,-9,43,4
O=C1NC(c2ccccc2)c2c(-c3ccccc3)n[nH]c21 (centres undefined),-7,0,22,0,-16
COc1ccc2[nH]c(=O)c(CN(CC3CCCO3)C(=S)Nc3ccccc3)cc2c1 (centres undefined),-27,2,7,44*,-95
Cc1cccn2c(=O)c3cc(C(=O)NCc4ccco4)c(=N)n(CCc4ccccc4)c3nc12,-482,18*,1,0,i
CCOC(=O)C1CCCCN1Cc1ccc(-c2ccccc2)cc1 (centres undefined),-2,0,-29*,0,2
CC(=O)c1cccc(NC(=O)CSc2n[nH]c(-c3ccncc3)n2)c1,-2,0,1,1.7*,-3
CC(C)NC1(C#N)CCN(Cc2ccccc2)CC1,-1,0,13,43*,0
O=C(CSc1nnc2nnc3ccccc3n12)N1CCOCC1,-10,3,-25*,0,-22
COc1ccc(NC(=O)Nc2c(O)ccc3ccccc23)cc1,-21,-17,-26*,0,-47
CCCNC(=O)C[C@@H]1CC[C@@H]2[C@@H](COc3ccc(NC(=O)NCC)cc3C(=O)N2C)O1,·,·,6,1,·
COc1ccc(C2CC(c3ccccc3O)=NN2c2ccccc2)cc1 (centres undefined),-10,0,-21*,0,-32
CN(C)C(=O)c1cccc(-c2ccc3c(c2)[C@@H]2[C@@H](CCN2C(=O)c2ccccc2F)[C@@H](CO)N3)c1,·,·,-8,0,·
N#CCCn1cc(C(=O)NCc2ccccc2)c(-c2cccs2)n1,1,0,5,43*,-7
Cc1cc(C(=O)OCC(=O)NCCc2ccc(S(N)(=O)=O)cc2)c2ccccc2n1,-10,-1,3,0,-23
COc1ccccc1NC(=O)CN1CCC(c2nc3ccc(C)cc3[nH]2)CC1,1,1,-26*,0,6
CC(C)NC(=O)Nc1cccc2c1O[C@@H](CN(C)S(C)(=O)=O)[C@H](C)CN(C)C2=O,·,·,0,·,·
Cc1cccc(NC(=O)C(=O)NCCCN2CCOCC2)c1,0,0,8,43*,6
O=C(Nc1nccs1)c1cc2sccc2n1Cc1ccc(F)cc1,-5,-1,·,·,-11
SMILES,ADAM17 inh,proKLK7 act,Ecoli rRNA inh,FGF22 binding,ADAM10 inh
COc1ccc2c3c([nH]c2c1)[C@@H](CO)N(C(=O)C1CCCC1)CC31CN(C)C1,·,·,1,0,·
C[C@H](CO)N1C[C@H](C)[C@@H](CN(C)Cc2ccc(-c3ccccc3)cc2)Oc2ccc(NS(C)(=O)=O)cc2CC1=O,·,·,-57,0,·
COc1ccc(NC(=O)Nc2ccc3c(c2)CC(=O)N([C@@H](C)CO)C[C@@H](C)[C@H](CN(C)S(=O)(=O)c2c(C)noc2C)O3)cc1,·,·,-4,-1,·
CCN(CC(=O)NCc1ccc(F)cc1)CC(=O)Nc1ccccc1-c1ccccc1,-3,0,-33*,0,2
COc1ccc(C2C(C(=O)Nc3cccnc3)=C(C)Nc3nc(-c4cccs4)nn32)cc1 (centres undefined),-3,0,·,·,-8
O=S(=O)(N/N=C1/CC(c2ccccc2)Oc2ccccc21)c1ccccc1 (centres undefined),-3,0,-12*,0,-16
CCOC(=O)/C=C(\C)N1N=C(c2ccccc2)CC1c1ccccc1 (centres undefined),-2,0,-46,43*,-14
COc1ccc([N+](=O)[O-])cc1NCc1cccnc1,-3,0,19,0,-10
O=C(COC(=O)CCCc1nc2ccccc2s1)NC(=O)NCc1ccco1,-3,0,-19*,42,3
Cc1nn(-c2ccccc2)c(C)c1/C=N/NC(=O)c1cc(-c2ccc(Br)s2)[nH]n1,-4,0,·,·,-4
COC(=O)c1ccc(OCC(O)CN2C(=O)c3ccccc3S2(=O)=O)cc1 (centres undefined),-1,0,-12,43*,2
COc1cc(OC)cc(C(=O)N/N=C2/SCC(=O)N2Cc2ccco2)c1,-6,0,5,0,0
O=C(NCc1ccc2c(c1)OCO2)c1ccc(Br)cc1,-4,0,0,0,-3
COc1ccccc1CN1CC2(C1)[C@@H](c1ccccc1)[C@@H](CO)N2Cc1ccccc1,·,·,1,·,·
Cc1cc(C)nc(NS(=O)(=O)c2ccc(NC(=O)c3ccc(S(=O)(=O)N(C)C)cc3)cc2)n1,-4,0,-6,0,-3
Cc1cc(C)n2cc(CSc3ccc(Cl)cc3)nc2n1,-11,1,-25*,0,-27
COc1ccc(/C=N/NC(=S)Nc2ccccc2)cc1,-4,0,-35,45*,-8
O=C(Cc1ccccc1)N1CCCC(c2nc(-c3ccc(S(=O)(=O)N4CCCC4)cc3)no2)C1 (centres undefined),-4,0,-26*,0,1
CCOC(=O)C1(CCOC)CCN(Cc2ccncc2)CC1,-1,0,22,43*,-8
CC1CC(CC(=O)Nc2nc(-c3ccccc3)cs2)C(=O)O1 (centres undefined),-2,0,-24*,43,-8
Cc1ccc(OCc2nnc(SC(C)C(=O)O)n2Cc2ccccc2)cc1 (centres undefined),-2,0,-8,42,-1
Cc1ncc(/C=C2\C(=O)Nc3ccccc32)[nH]1,2,0,-19*,0,4
CC1CC(C)CN(C(=O)COC(=O)CCC(=O)c2cccs2)C1 (centres undefined),-7,0,1,44*,-13
Cc1ccc(NC(=O)c2cccnc2)cc1S(=O)(=O)N(C)C,1,0,21,0,1
CSc1ccc(/C=C(\C#N)C(=O)NC2CCCCC2)cc1,-1,0,·,·,-10
